Bioassay records as filed in PubChem.
GRIN3A LBD mod: binders of NR3A ligand-binding domain, primary screen, biophysical, differential scanning fluorimetry, uHTS. AID 1259313, 2017. Glutamate receptor ionotropic, NMDA 3A (GRIN3A) ligand-binding domain. NR3A LBD differential scanning fluorimetry, Tm shift; 0% = protein alone, 100% = glycine-bound protein. Tm shift relative to glycine control, % at 25 µM. 340,000 tested, 2.5% active;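 active = melting temperature shift of at least 10% of the positive control shift, at one fixed dose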
ADAM17 inh: ADAM17 inhibitors, primary screen, biochemical, QFRET | recombinant ADAM17, EDANS/DABCYL FRET peptide cleavage | inhibition, % at 6.95 µM | 370,000 tested, 0.83% active;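 active = inhibition above the mean of compounds lying between control limits plus 3 SD, set per campaign, cut at about 8.5% in these data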
FAS TE block: FAS thioesterase domain inhibitors, primary screen, biochemical, fluorescence intensity, uHTS; recombinant FAS-TE, OMFH fluorogenic substrate, fluorescence endpoint; inhibition, % at 15 µM; 360,000 tested, 0.67% active; AID 602261, 2012;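 active = compounds whose normalised, plate-corrected inhibition of enzyme fluorescence in the single-dose primary screen is 50% or more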
ADAM10 inh: human ADAM10 inhibitors, primary screen, biochemical, QFRET, HTS. recombinant ADAM10, EDANS/DABCYL FRET peptide cleavage, 3 h. inhibition, % at 7 µM. 370,000 tested, 0.62% active. AID 720582, 2013;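 active = inhibition above a per-campaign cutoff equal to the mean of compounds falling between control-based bounds plus 3 SD, cut at about 20% in these data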
Target sequence (O14672 214-748 limits assumed): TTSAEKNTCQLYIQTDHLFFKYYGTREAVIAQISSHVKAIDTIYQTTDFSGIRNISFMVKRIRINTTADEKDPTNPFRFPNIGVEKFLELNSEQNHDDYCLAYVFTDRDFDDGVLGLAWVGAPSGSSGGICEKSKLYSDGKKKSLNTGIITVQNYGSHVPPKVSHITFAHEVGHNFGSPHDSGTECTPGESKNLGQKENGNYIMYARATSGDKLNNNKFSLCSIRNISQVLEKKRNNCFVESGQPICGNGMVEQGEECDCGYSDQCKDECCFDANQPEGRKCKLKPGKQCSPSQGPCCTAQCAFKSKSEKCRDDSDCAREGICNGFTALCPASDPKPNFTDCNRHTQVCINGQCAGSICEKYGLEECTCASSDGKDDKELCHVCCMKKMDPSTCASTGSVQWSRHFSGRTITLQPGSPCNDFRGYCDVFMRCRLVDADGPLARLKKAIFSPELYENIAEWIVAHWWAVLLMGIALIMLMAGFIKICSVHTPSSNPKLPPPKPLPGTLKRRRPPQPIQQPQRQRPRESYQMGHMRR
aDG glyco up: activators of alpha-DG glycosylation, primary screen, uHTS, Pro5-aDG cells, AlphaScreen | 360,000 tested, 0.22% active | alpha-DG glycosylation AlphaScreen (IIH6); 0% Pro5, 100% B10-LARGE cell signal | activation, % at 10 µM;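 active = activation of at least 8% versus controls, or a plate z-score of at least 8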;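 note: Pro5 are CHO cells carrying HIG-tagged alpha-DG that lacks glycosylation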
FAS-TE conf: FAS thioesterase domain inhibitors, confirmation, biochemical, fluorescence intensity, single concentration; shares compounds with FAS TE block; recombinant FAS-TE, OMFH fluorogenic substrate; inhibition, % at 15 µM; 2,300 tested, 45% active; AID 624325, 2012;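 active = compounds inhibiting the enzyme by at least 50% at 15 µM in any one of the replicates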
aDG conf: alpha-DG glycosylation enhancers, retest, confirmation, single concentration, Pro5-aDG cells | AID 651671, 2012 | activation, % at 10 µM (by protocol) | 600 tested, 17% active | IIH6 AlphaLISA; scaled to LARGE-overexpressing B10 cells as 100% | shares compounds with aDG glyco up;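 active = activation of at least 7% in one or more replicates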;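 note: cells exposed to compound for two days before detection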
ADAM10 confirm: human ADAM10 inhibitors, confirmation, biochemical, QFRET, triplicate. 2,100 tested, 1% active. shares compounds with ADAM10 inh. ADAM10 QFRET peptide cleavage, EDANS fluorescence. inhibition, % at 6.95 µM;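 active = inhibition above about 20% chosen separately for each screening run, limit read from the data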
ADAM17 counter: ADAM17 inhibitors, counter-screen for ADAM10 exosite inhibitor project, biochemical, QFRET, high throughput. shares compounds with ADAM10 inh. ADAM17 QFRET peptide cleavage, EDANS fluorescence. inhibition, % at 6.95 µM. 2,100 tested, 0.5% active. AID 743214, 2013;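 active = mean triplicate inhibition above the solvent-only control wells' mean plus 3 SD, cut at about 12% in these data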
ADAM10 ctr: ADAM10 inhibitors, counter-screen for ADAM17 exosite inhibitor project, biochemical, FRET, human ADAM10 | shares compounds with ADAM17 inh | recombinant ADAM10, EDANS/DABCYL FRET peptide cleavage, 3 h | inhibition, % at 6.95 µM | 2,900 tested, 47% active | AID 743256, 2014;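 active = mean inhibition over the triplicate runs exceeds the activity threshold set in the earlier primary screen, cut at about 20% in these data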
ADAM17 confirm: ADAM17 inhibitors, hit retest, confirmation, biochemical, QFRET peptide cleavage. shares compounds with ADAM17 inh. recombinant ADAM17, EDANS/DABCYL QFRET peptide cleavage. inhibition, % at 6.95 µM. 2,900 tested, 65% active. AID 743257, 2014;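 active = mean inhibition across replicates above the hit cutoff set in the primary screen, cut at about 8.5% in these data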
Hits are given with their value; – = inactive; · = no result given. In the library only some 4% were active in any assay of this set; here they are far more common.

SMILES	GRIN3A LBD mod	ADAM17 inh	FAS TE block	ADAM10 inh	aDG glyco up	aDG conf	others
CCOC(=O)c1sc2nc(CSc3ccccc3)nc(NCCN(C)C)c2c1C	–	–	–	–	8.4	–
O=C(NCc1cccc(Cl)c1)c1cc(COc2ccc3ncccc3c2)on1	–	–	–	–	10	–
CCOC(=O)c1cnc(SCC(=O)Nc2cc(OC)ccc2OC)nc1N	–	–	–	–	6.7	–
O=C1CC(SC(=Nc2ccccc2)Nc2ccccc2)C(=O)N1c1ccc(Cl)cc1 (stereo not given)	–	–	–	–	–	·
COc1ccc(C(C)NC(=O)C23CC4CC(CC(C4)C2)C3)cc1OC (stereo not given)	–	–	–	–	–	·
Cc1ccc(F)cc1CNC(=O)c1cc(COc2ccc3ncccc3c2)on1	–	–	–	–	8.7	–
CCCN1CCc2c(sc(NC(=O)CCS(=O)(=O)c3ccccc3)c2C(N)=O)C1	–	–	–	–	–	·
CCOC(=O)[C@H]1[C@H]2COc3ccc(OC)cc3[C@@H]2N2C(=O)[C@H](C)NC(=O)[C@@]12C	–	–	–	–	–	·
COc1ccc(-c2cc(C3CCN(c4ccc(C(C)=O)cc4[N+](=O)[O-])CC3)[nH]n2)cc1	–	13	–	33	10	–	ADAM10 ctr=32;ADAM17 confirm=19
CCN(CC(O)COc1ccc(OCC(O)CN(CC)C2CCCCC2)cc1)C1CCCCC1 (stereo not given)	–	–	–	–	–	·
N#Cc1c(-c2ccccc2)c(-c2ccccc2)nn(CC(=O)NNC(=O)Nc2ccc(Cl)c(Cl)c2)c1=O	–	15	69	–	–	·	FAS-TE conf=48;ADAM10 ctr=27;ADAM17 confirm=18
Cc1cccc(NC(=O)c2sc(C)nc2C)c1	–	–	–	–	–	·
Cc1ccc(C(=O)N(Cc2nnc(-c3ccc(Cl)cc3)o2)C2CC2)o1	–	–	–	–	–	·
O=C(c1ccc(C(F)(F)F)cc1)N1CCC(=O)N([C@H](COCc2ccc(Cl)cc2)Cc2ccccc2)CC1	·	–	–	–	–	·
COc1cccc(-c2nc3nc(C)cc(C)n3c2NCc2ccccc2)c1	·	–	–	–	5.3	–
CCOC(=O)C(=CNc1cc(C)nn1-c1ccc(C)cc1)C(=O)OCC	–	–	–	–	4.7	–
CC(C)(C)OC(=O)NCCCC[C@H](NC(=O)c1[nH]cnc1C(=O)Nc1ccccc1)C(=O)OC(C)(C)C	–	11	69	36	–	·	FAS-TE conf=80;ADAM10 confirm=–;ADAM17 counter=–;ADAM10 ctr=44;ADAM17 confirm=22
CCOC(=O)N1CCN(C(=O)CSc2ccc3nnc(-c4ccccn4)n3n2)CC1	–	–	–	–	–	·
CCOC(=O)Cn1c(S(=O)(=O)Cc2ccc(F)cc2)nc(-c2ccccc2)c1-c1ccccc1	–	–	–	–	–	·
C[C@@H]1CN([C@@H](C)CO)C(=O)CCCn2nncc2CO[C@@H]1CN(C)C(=O)Nc1ccc(C(C)(C)C)cc1	·	–	–	–	14	–
Cc1ccc(-c2cc(-c3ccccc3[N+](=O)[O-])[nH]n2)c(O)c1	–	–	–	–	–	·
COC(=O)c1cn[nH]c1NC(=S)Nc1ccccc1C	–	–	–	25	–	·	ADAM10 confirm=–;ADAM17 counter=–
C[C@H](O)[C@@H]1C(=O)N2CCc3c([nH]c4cccc(-c5ccccc5)c34)[C@@H]2C[C@@H]1N(C)C(=O)NC1CCCCC1	·	–	·	–	·	·
COc1ccc(-c2ccc3c(c2)S(=O)(=O)c2cccc(C(=O)NC4CCCCC4)c2C3=O)cc1OC	–	·	–	·	71	–
CCOC(=O)C1=C(C)OC(N)=C(C#N)C1c1ccc(OC)c(C)c1OC (stereo not given)	–	–	–	–	9.7	–
SMILES	GRIN3A LBD mod	ADAM17 inh	FAS TE block	ADAM10 inh	aDG glyco up	aDG conf	others
CCOC(=O)C1NN=C(C(=O)c2ccccc2)C1c1ccc(Cl)cc1 (stereo not given)	–	–	–	–	–	·
COc1ccc(C(C(=O)Nc2ccc(F)cc2)N2CCN(CC(=O)N3CCCC3)CC2)cc1 (stereo not given)	·	–	·	–	8.6	–
Cc1ccc(NC(=O)C2CCN(c3ncnc4sc(C)c(C)c34)CC2)cc1S(=O)(=O)N(C)C	–	–	–	22	–	·	ADAM10 confirm=–;ADAM17 counter=–
COc1ccc([C@H]2CC(=O)C=C(c3ccc(F)cc3OCc3ccccc3)C2)cc1	–	–	–	–	–	·
C=CC[C@@H](CC(=O)NCCO)C(=O)N[C@H](COC(=O)[C@H](CC=C)CC(=O)OC(C)(C)C)Cc1c[nH]c2ccccc12	–	–	–	–	–	·
COc1ccc(C(C)=O)cc1CSc1nnc(SCc2cc(C(C)=O)ccc2OC)s1	–	–	·	–	·	·
CCN1C(=O)[C@H]2[C@@H](c3ccc(-c4cccc(Cl)c4)c(OC)c3)N[C@@](Cc3ccccc3)(C(=O)OC)[C@H]2C1=O	–	–	–	–	–	·
Cc1[nH]n(-c2ccccc2)c(=O)c1/C=C1\C=NN=C1c1ccccc1	–	–	–	–	–	·
Cc1cccc(/C=C2/Sc3ccc(C(=O)NCCN4CCCC4)cc3NC2=O)c1	–	–	–	–	8.2	7.8
Cc1ccc2c(c1)N(CCC(=O)NCc1cccnc1)C(=O)CO2	–	–	–	–	–	·
